Assay results published in PubChem BioAssay.

How the values were obtained:
[1] = tested on: Human papillomavirus type 1a protein E7 (residues 44-93); experiment: small molecules binding HPV E7 44-93 – biochemical, small-molecule microarray, residues 44-93, 635 nm fluorescence, primary screen (AID 1108); conditions: fluorescence 635 nm, higher = more signal;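 note: E7 fragment applied at 1 µg/mL in TBST for 1 h at 4 C; score combines spot fluorescence with its signal to noise ratio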
[2] = hepatitis C replication reporter changes, two-sided – Huh7 cells, luciferase reporter, HCV replication inhibitor project, primary screen (AID 1109); conditions: Huh7 HCV replicon luciferase reporter, 48 h; higher = more signal;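 note: huh7 hepatoma cells harbouring a luciferase neomycin HCV replicon reporter; luciferase luminescence as measure of HCV replicon replication; test concentration not given here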
[3] = target: Left-right determination factor 2 (Homo sapiens) (UniProt O00292); experiment: small molecules binding LEFTY2 protein – biochemical, small-molecule microarray, 635 nm fluorescence scan, primary screen (AID 1110); conditions: higher = more signal
[4] = target: Calmodulin-1 (Homo sapiens) (UniProt P0DP23); experiment: small molecules binding calmodulin-1 with EGTA – biochemical, small-molecule microarray, Cy5-labelled CALM1, profiling panel (AID 1111); conditions: Cy5-CALM1 binding fluorescence, higher = more signal;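 note: labelled calmodulin applied in Tris saline Tween buffer holding calcium plus EGTA and DTT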
[5] = target: Calmodulin-1 (Homo sapiens) (UniProt P0DP23); experiment: small molecules binding Ca-loaded calmodulin-1 – biochemical, small-molecule microarray, Cy5-labelled CALM1, plus calcium, artefact control for SMM control-protein annotation, profiling panel (AID 1112); conditions: Cy5-CALM1 binding fluorescence, higher = more signal;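 note: score merges spot fluorescence with signal to noise from triplicate slides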
[6] = probe aWnt5a binding to arrayed compounds – biochemical, biotinylated probe, 635/667 nm fluorescence, primary screen (AID 1113); conditions: small-molecule microarray, higher = more signal;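 note: score merges 667 nm fluorescence intensity with signal-to-noise per printed feature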
[7] = probe aShh binding to arrayed compounds – biochemical, biotinylated probe, 635/667 nm fluorescence, primary screen (AID 1114); conditions: small-molecule microarray, higher = more signal;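 note: probe is biotin-labelled aShh protein from a stem cell growth factor screen; measures binding of labelled protein to compounds printed on the slide; score merges feature fluorescence at 667 nm with signal-to-noise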
[8] = probe aNog binding to arrayed compounds – biochemical, biotinylated probe, 635/667 nm fluorescence, primary screen (AID 1115); conditions: small-molecule microarray, higher = more signal;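 note: probe is biotinylated aNog protein used at 0.15 µg/mL for 1 h at 4 C; z-score combines 667 nm fluorescence of each spot with its signal to noise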
[9] = target: Torsin-1A-interacting protein 1 (Homo sapiens) (UniProt Q5JTV8); experiment: compound microarray binding of lysate hLAP1 – cell lysate, small-molecule microarray, COS7 lysate, 635/667 nm fluorescence, primary screen (AID 1116); conditions: 635 nm fluorescence, higher = more signal
[10] = target: Alpha-bungarotoxin (Bungarus multicinctus) (UniProt P60615); experiment: compounds binding labelled alpha-BTX control protein – biochemical, small-molecule microarray, Alexa647 label, 635/667 nm fluorescence, artefact control for SMM control protein annotation, profiling panel (AID 1117); conditions: alpha-BTX-A647 binding fluorescence, higher = more signal
Chain of Alpha-bungarotoxin (Bungarus multicinctus) (P60615 whole entry, looked up): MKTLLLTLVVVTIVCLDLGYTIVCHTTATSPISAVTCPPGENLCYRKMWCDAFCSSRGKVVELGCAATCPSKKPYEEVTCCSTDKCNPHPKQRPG

Chain of Left-right determination factor 2 (Homo sapiens) (O00292 whole entry, looked up): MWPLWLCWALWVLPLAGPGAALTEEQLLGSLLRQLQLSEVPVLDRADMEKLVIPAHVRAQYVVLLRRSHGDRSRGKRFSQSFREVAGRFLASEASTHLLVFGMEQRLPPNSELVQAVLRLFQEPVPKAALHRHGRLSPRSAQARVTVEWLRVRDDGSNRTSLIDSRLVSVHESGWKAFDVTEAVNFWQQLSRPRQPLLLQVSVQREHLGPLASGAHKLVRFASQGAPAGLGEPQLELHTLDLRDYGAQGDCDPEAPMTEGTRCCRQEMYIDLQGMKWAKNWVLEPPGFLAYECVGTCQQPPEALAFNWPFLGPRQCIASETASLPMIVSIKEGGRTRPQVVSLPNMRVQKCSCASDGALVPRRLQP
Chain of Torsin-1A-interacting protein 1 (Homo sapiens) (Q5JTV8 whole entry, looked up): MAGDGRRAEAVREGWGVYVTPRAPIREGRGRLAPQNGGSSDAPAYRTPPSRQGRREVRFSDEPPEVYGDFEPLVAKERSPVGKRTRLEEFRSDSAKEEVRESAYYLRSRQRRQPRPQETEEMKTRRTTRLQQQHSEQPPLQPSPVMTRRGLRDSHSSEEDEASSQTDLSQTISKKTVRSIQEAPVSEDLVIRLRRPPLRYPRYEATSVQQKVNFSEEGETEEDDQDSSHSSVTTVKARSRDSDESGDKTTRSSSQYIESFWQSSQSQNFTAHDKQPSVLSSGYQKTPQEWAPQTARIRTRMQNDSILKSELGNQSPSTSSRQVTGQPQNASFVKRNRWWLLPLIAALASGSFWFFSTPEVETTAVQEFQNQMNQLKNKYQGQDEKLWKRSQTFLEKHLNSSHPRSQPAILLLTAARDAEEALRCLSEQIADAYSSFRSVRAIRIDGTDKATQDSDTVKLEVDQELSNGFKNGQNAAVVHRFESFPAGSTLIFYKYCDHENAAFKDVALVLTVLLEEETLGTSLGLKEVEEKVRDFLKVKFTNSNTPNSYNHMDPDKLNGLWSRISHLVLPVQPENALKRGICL

SMILES | composite z-score [1] | z-score [2] | composite z-score [3] | composite z-score [4] | composite z-score [5] | composite z-score [6] | composite z-score [7] | composite z-score [8] | composite z-score [9] | composite z-score [10]
C=C(COC)C(=O)CC[C@H](OC(=O)c1cccnc1)c1ccc(OCCO)cc1 | 1.27 | -0.345 | 0.65 | -0.395 | -1.33 | -0.176 | -0.379 | -0.0762 | 2.53 | 0.994
C=C(COC)C(=O)CC[C@@H](OC(=O)c1ccccc1-c1ccccc1C(=O)O)c1ccc(OCCO)cc1 | -0.0675 | -1.88 | 0.079 | -0.601 | -0.942 | -0.145 | -0.304 | 0.338 | 1.21 | -0.0978
CC(C)(C)N1CC=CC23O[C@@H]4C=CCOC(=O)[C@@H]4[C@H]2C(=O)N(CCO)[C@@H]3C1=O (stereo not given in full) | 0.0175 | -0.471 | -1.37 | -0.605 | 0.546 | -0.15 | 0.0136 | -0.364 | -0.843 | -0.7
COC(=O)[C@@]1(Cc2ccc(OC)cc2)[C@H]2c3cc(C(=O)N4CCCC4)n(Cc4ccc(Cl)c(C(F)(F)F)c4)c3C[C@H]2CN1C(=O)c1ccccc1 | 1.47 | -2 | 0.0524 | 2.74 | 1.35 | 0.207 | 0.165 | 2.07 | 1.98 | 1.62
CCOC(=O)c1cn(C[C@H](Cc2ccccc2)NC(=O)N[C@H](CO)CCc2oc(C(C)=O)c(C(=O)OC)c2C(=O)OC)nn1 | 1.39 | 0.404 | 0.896 | -0.0815 | -0.471 | -0.0816 | -0.0553 | -0.158 | 0.866 | 0.491
O=C1O[C@H](c2ccccc2)[C@H](c2ccccc2)N2[C@H]1[C@@H](C(=O)N1CCN(c3ncccn3)CC1)[C@]1(C(=O)Nc3ccc(C#CCCO)cc31)[C@H]2c1ccc(O)cc1 | 1.08 | -1.38 | -0.379 | 0.562 | 0.323 | 0.0215 | 0.0684 | -0.0927 | 0.516 | 1.55
O=C1C2C=CC(C(O)c3ccc([N+](=O)[O-])cc3)N(Nc3ccccc3F)C2C(=O)N1c1ccccc1 (stereo not given) | 0.395 | -0.288 | -0.303 | 0.865 | 0.378 | 0.0919 | 0.0442 | 1.01 | 1.55 | 1.06
CCCCC(O)C1C=CC2C(=O)N(c3ccccc3)C(=O)C2N1Nc1ccc([N+](=O)[O-])cc1 (stereo not given) | 1.39 | -0.744 | 0.0256 | 0.521 | -0.118 | 0.0324 | 0.036 | -0.343 | 0.853 | 0.553
CCCC[C@H]1OB(O)C[C@H]2C1=C(COc1ccccc1)C[C@H]1C(=O)C=CC(=O)[C@H]12 | 0.0194 | -1.36 | 0.406 | -0.415 | -0.68 | -0.152 | -0.283 | -0.295 | 0.0135 | -0.388
COC(=O)[C@@]1(Cc2ccc(OC)cc2)[C@H]2c3cc(C(=O)N(C)C)[nH]c3C[C@H]2CN1C(=O)c1ccccc1 | -0.65 | -0.536 | -0.228 | -0.0912 | -0.242 | -0.176 | 0.128 | 0.516 | -0.223 | 0.0334
O=C1[C@H]2C=C(I)[C@H](C[C@@H]2OCCCCCCO)[C@@]12CO2 | -1.14 | -2.67 | 0.687 | -1.08 | -1 | -0.152 | -0.0362 | -0.422 | -0.144 | 0.621
COC(=O)[C@@]1(Cc2ccccc2)N=C(c2ccc(OCCCO)cc2)O[C@H]1c1ccccc1CN=[N+]=[N-] | 1.36 | -3.42 | 0.024 | -0.0422 | -0.193 | -0.0792 | -0.153 | -0.593 | 0.757 | 0.537
CC1=C([C@H](O)CCc2ccccc2)[C@H](CO)n2c(=O)n(-c3ccccc3)c(=O)n2C1 | -0.679 | -0.508 | 0.209 | -0.524 | -0.604 | -0.0685 | -0.169 | -0.0438 | -0.395 | -0.105
C=C(COC)/C(=C/C[C@H](OC(C)=O)c1ccccc1OCCO)c1cc(C(=O)OC)ccc1OC | 0.992 | -1.91 | -0.138 | -0.471 | -1.12 | -0.124 | 0.13 | -0.194 | -0.134 | 1.63
C=CCNC(=O)[C@@H]1[C@H]2C(=O)O[C@H](c3ccccc3)[C@H](c3ccccc3)N2[C@H](c2ccc(OCCO)cc2)[C@@]12C(=O)Nc1ccc(C#CC3(O)CCCCCC3)cc12 | 1.12 | -2.43 | 0.367 | 0.92 | 0.0835 | -0.0203 | -0.278 | 0.822 | 0.699 | 1.35
CCCCC(O)C1C=CC2C(=O)N(c3ccccc3)C(=O)C2N1Nc1ccc(C#N)cc1 (stereo not given) | 1.02 | -0.115 | 0.123 | 1.06 | 0.929 | -0.0125 | 0.337 | 1.19 | 0.385 | 1.01
C=CC[C@@]12N=C(c3ccc(OCCCO)cc3)O[C@@H]1c1ccccc1N(CCC)C2=O | 1.35 | -2.18 | 0.271 | 0.106 | -0.242 | -0.0485 | 0.337 | 0.164 | 1.2 | 1.77
O=C(O)[C@H](Cc1ccccc1)n1cc(C2(O)CCCCC2)nn1 | 0.792 | -0.96 | 0.678 | -0.259 | -0.691 | -0.263 | 0.527 | -0.0899 | 0.281 | 0.0396
C[N+](C)(C)CCCC[C@@H]1NC(=O)[C@@H]2C[C@H](C(=O)NCc3ccc(F)cc3)[C@H](c3ccc(O)cc3)N2C1=O | 0.132 | -0.0213 | -0.392 | -0.1 | 0.0305 | -0.178 | -0.381 | -0.28 | 2.44 | 1.24
O=C(N1CCOCC1)[C@@]1(Cc2ccccc2)COC(c2ccc(OCCCO)cc2)=N1 | 1.44 | -1.95 | -0.571 | 1.16 | 0.83 | -0.0161 | -0.288 | -0.221 | 1.38 | 2.35
CN(C)CCCC[C@@H]1NC(=O)[C@@H]2C[C@H](C(=O)NCCCCCN)[C@H](c3cccc(OCCO)c3)N2C1=O | 1.11 | 0.663 | 0.64 | 1.77 | 0.717 | -0.174 | -0.16 | -0.301 | 1.05 | 0.293
COc1ccc([Si](C)(C)[C@H]2[C@H](CCO)O[C@@]3(C(=O)N(Cc4cccc(N(C=O)c5ccccc5)c4)c4ccccc43)[C@@H]2C)cc1 | 1.39 | -4.84 | 0.393 | 0.909 | -0.507 | -0.0269 | 0.0723 | 0.0199 | 0.124 | 0.751
COc1ccc([Si](C)(C)[C@H]2[C@H](CC(=O)N3CCC[C@H]3CO)O[C@@]3(C(=O)N(Cc4ccc(N5CCCCC5=O)cc4)c4ccccc43)[C@@H]2C)cc1 | 1.4 | -1.46 | 0.721 | 0.441 | -0.393 | -0.0239 | 0.0639 | 1.32 | 1.15 | 1.62
CC(C)(C)N1CC=CC23O[C@@H]4C=CCCOC(=O)C4[C@H]2C(=O)N(CCCCCCO)[C@@H]3C1=O (stereo not given in full) | 0.315 | 0.0358 | -0.807 | -0.338 | 0.195 | -0.167 | -0.352 | -0.0207 | 0.348 | 1.07
C=CC[C@]1(C(=O)NCC(O)CO)COC(c2ccc(OCCCO)cc2)=N1 (stereo not given in full) | -0.683 | 0.412 | -0.531 | -0.189 | 0.202 | 0.0618 | 1.01 | -0.21 | 1.53 | -1.21
